# Laboratory results from PubChem BioAssay.
# The other results are listed elsewhere or left out. A number with no mark means an inactive call. Active and inactive are the calls of the source.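 Rule for the calls, unless noted: active = inhibition above the primary screen's cutoff, its mean inhibition plus 3 SD (cut at about 35% in these data); inactive = the rest.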
# Tests used:
# [1] = molecular target: Glutathione S-transferase omega-1 (Homo sapiens) (UniProt P78417); experiment: recombinant GSTO1 blockers, retest – biochemical, fluorescence polarization, triplicate, counter-screen for RBBP9 inhibitor project, confirmation (AID 2176); conditions: recombinant GSTO1, probe fluorescence polarization; at 5.96 µM; hits give high values;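 note: loss of polarization as inhibitors block binding of rhodamine sulfonate ester activity probe; 0% = GSTO1 with DMSO and 100% = wells lacking GSTO1 enzyme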
# [2] = molecular target: Protein-arginine deiminase type-4 (Homo sapiens) (UniProt Q9UM07); experiment: protein arginine deiminase 4 blockade, retest – biochemical, fluorescence polarization, confirmation (AID 488796;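 active = mean inhibition across replicates above the hit cutoff set by the earlier primary screen, cut at about 15% in these data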;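 note: inhibitors block active-site labeling by the probe so polarization falls; 0% = PAD4 with probe and DMSO and 100% = probe without PAD4 enzyme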); conditions: recombinant PAD4, RCA probe fluorescence polarization; at 6.36 µM; hits give high values
# [3] = molecular target: Platelet-activating factor acetylhydrolase (Homo sapiens) (UniProt Q13093); experiment: inhibition of plasma PAF acetylhydrolase – biochemical, fluorescence polarization, human, confirmation (AID 463230;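 active = mean inhibition of the triplicate above the hit cutoff set for the earlier primary screen, cut at about 25% in these data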;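 note: 0% = enzyme with DMSO and 100% = wells lacking pPAFAH enzyme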); conditions: recombinant pPAFAH, FP-Rh probe fluorescence polarization; at 3.39 µM; hits give high values
# [4] = molecular target: Serine protease HTRA1 (Homo sapiens) (UniProt Q92743); experiment: confirming inhibition of human HTRA1 – biochemical, fluorescence polarization, confirmation (AID 540248;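 active = mean inhibition over three repeats above a set limit taken from the earlier primary screen, cut at about 37% in these data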;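 note: 0% = HTRA1 with DMSO and 100% = wells lacking HTRA1; inhibitors block probe binding so polarization drops and inhibition rises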); conditions: recombinant HTRA1, FP-rhodamine activity-based probe, at 5.96 µM, hits give high values
# [5] = molecular target: (Lyso)-N-acylphosphatidylethanolamine lipase (Mus musculus) (UniProt Q8VD66); experiment: mouse ABHD4 hydrolase blockers, triplicate – biochemical, fluorescence polarization, confirmation (AID 720658;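 active = mean inhibition across replicates above the hit cutoff set in the primary screen, cut at about 30% in these data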;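 note: 0% = wild-type ABHD4 with DMSO and 100% = catalytically dead S159A mutant with DMSO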); conditions: purified mABHD4, FP-Rh probe fluorescence polarization; at 8.92 µM; hits give high values
# [6] = molecular target: Photoreceptor-specific nuclear receptor (Homo sapiens) (UniProt Q9Y5X4); experiment: corepressor-releasing ligands of human NR2E3 – biochemical, TR-FRET, confirmation (AID 2379; in the data active = activation above about 20%); conditions: cell-free NR2E3 corepressor release, 5 h, at 3.98 µM, hits give high values
# [7] = molecular target: Peroxisome proliferator-activated receptor gamma (Homo sapiens) + Nuclear receptor corepressor 2 (Homo sapiens) (UniProt P37231+Q9Y618); experiment: agonists of PPARg-NCOR2 corepressor interaction, counter-screen for NR2E3 agonist project, biochemical, TR-FRET (AID 504787; in the data active = inhibition above about 20%;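 note: 0% = DMSO vehicle and 100% = wells without protein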); conditions: TR-FRET PPARg-NCOR2 coregulator interaction, at 3.98 µM, hits give high values
# [8] = molecular target: Oxytocin receptor (Homo sapiens) (UniProt P30559); experiment: oxytocin receptor activation, retest of hits – fluorescence, CHO-OTR cells, triplicate, confirmation (AID 434963;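 active = mean activation above about 20% derived from the earlier single-dose screen, limit read from the data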;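 note: peak over minimum fluorescence ratio per well during a 100 second FLIPR read; 0% = DMSO alone and 100% = oxytocin high control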); conditions: Fluo-8 calcium fluorescence, agonist, at 3 µM, hits give high values
# [9] = molecular target: Vasopressin V1a receptor (Homo sapiens) (UniProt P37288); experiment: activators of vasopressin V1R in CHO cells – cell-based, triplicate, fluorescence, counter-screen for OXTR agonist project (AID 434991;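 active = mean activation over triplicate exceeds the hit threshold set in the earlier primary screen, cut at about 20% in these data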;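 note: peak over basal fluorescence ratio within a 100 second read; 0% = DMSO alone and 100% = 3 nM vasopressin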); conditions: Fluo-8 calcium fluorescence, at 3 µM, hits give high values
# [10] = molecular target: Lytic switch protein BZLF1 (Epstein-Barr virus (strain B95-8)) (UniProt P03206); experiment: blockers of Zta-ZRE DNA complex – biochemical, fluorescence polarization, triplicate, confirmation (AID 2361;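 active = mean inhibition across triplicate runs above the hit threshold derived for the original primary screen, cut at about 33% in these data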;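 note: 0% = Zta with DMSO and 100% = wells lacking Zta protein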); conditions: Zta-ZRE DNA binding, at 11.1 µM, hits give high values
# [11] = tested on: Epstein-Barr virus nuclear antigen 1 (EBNA-1), Human herpesvirus 4; experiment: blockers of EBV EBNA-1 binding to DNA – biochemical, fluorescence polarization, counter-screen for ZTA inhibitor project (AID 2362; call rule not given here); conditions: EBNA-1 DNA binding, at 14.8 µM, hits give high values
# Peroxisome proliferator-activated receptor gamma (Homo sapiens) + Nuclear receptor corepressor 2 (Homo sapiens), sequence (P37231 whole entry, looked up): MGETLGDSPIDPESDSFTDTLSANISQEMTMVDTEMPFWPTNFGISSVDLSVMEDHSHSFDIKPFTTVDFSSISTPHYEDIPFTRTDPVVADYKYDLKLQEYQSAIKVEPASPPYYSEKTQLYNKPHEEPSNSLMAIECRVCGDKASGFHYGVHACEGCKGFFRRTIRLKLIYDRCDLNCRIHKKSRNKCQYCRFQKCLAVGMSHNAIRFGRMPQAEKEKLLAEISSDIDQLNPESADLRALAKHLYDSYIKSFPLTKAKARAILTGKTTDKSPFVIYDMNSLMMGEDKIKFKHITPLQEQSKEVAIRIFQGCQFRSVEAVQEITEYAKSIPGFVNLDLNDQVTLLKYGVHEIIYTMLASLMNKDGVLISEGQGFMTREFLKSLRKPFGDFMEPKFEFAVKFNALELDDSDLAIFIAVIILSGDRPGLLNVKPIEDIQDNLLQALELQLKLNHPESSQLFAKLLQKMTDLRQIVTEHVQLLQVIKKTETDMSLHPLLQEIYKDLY
# Peroxisome proliferator-activated receptor gamma (Homo sapiens) + Nuclear receptor corepressor 2 (Homo sapiens), sequence (Q9Y618 whole entry, looked up): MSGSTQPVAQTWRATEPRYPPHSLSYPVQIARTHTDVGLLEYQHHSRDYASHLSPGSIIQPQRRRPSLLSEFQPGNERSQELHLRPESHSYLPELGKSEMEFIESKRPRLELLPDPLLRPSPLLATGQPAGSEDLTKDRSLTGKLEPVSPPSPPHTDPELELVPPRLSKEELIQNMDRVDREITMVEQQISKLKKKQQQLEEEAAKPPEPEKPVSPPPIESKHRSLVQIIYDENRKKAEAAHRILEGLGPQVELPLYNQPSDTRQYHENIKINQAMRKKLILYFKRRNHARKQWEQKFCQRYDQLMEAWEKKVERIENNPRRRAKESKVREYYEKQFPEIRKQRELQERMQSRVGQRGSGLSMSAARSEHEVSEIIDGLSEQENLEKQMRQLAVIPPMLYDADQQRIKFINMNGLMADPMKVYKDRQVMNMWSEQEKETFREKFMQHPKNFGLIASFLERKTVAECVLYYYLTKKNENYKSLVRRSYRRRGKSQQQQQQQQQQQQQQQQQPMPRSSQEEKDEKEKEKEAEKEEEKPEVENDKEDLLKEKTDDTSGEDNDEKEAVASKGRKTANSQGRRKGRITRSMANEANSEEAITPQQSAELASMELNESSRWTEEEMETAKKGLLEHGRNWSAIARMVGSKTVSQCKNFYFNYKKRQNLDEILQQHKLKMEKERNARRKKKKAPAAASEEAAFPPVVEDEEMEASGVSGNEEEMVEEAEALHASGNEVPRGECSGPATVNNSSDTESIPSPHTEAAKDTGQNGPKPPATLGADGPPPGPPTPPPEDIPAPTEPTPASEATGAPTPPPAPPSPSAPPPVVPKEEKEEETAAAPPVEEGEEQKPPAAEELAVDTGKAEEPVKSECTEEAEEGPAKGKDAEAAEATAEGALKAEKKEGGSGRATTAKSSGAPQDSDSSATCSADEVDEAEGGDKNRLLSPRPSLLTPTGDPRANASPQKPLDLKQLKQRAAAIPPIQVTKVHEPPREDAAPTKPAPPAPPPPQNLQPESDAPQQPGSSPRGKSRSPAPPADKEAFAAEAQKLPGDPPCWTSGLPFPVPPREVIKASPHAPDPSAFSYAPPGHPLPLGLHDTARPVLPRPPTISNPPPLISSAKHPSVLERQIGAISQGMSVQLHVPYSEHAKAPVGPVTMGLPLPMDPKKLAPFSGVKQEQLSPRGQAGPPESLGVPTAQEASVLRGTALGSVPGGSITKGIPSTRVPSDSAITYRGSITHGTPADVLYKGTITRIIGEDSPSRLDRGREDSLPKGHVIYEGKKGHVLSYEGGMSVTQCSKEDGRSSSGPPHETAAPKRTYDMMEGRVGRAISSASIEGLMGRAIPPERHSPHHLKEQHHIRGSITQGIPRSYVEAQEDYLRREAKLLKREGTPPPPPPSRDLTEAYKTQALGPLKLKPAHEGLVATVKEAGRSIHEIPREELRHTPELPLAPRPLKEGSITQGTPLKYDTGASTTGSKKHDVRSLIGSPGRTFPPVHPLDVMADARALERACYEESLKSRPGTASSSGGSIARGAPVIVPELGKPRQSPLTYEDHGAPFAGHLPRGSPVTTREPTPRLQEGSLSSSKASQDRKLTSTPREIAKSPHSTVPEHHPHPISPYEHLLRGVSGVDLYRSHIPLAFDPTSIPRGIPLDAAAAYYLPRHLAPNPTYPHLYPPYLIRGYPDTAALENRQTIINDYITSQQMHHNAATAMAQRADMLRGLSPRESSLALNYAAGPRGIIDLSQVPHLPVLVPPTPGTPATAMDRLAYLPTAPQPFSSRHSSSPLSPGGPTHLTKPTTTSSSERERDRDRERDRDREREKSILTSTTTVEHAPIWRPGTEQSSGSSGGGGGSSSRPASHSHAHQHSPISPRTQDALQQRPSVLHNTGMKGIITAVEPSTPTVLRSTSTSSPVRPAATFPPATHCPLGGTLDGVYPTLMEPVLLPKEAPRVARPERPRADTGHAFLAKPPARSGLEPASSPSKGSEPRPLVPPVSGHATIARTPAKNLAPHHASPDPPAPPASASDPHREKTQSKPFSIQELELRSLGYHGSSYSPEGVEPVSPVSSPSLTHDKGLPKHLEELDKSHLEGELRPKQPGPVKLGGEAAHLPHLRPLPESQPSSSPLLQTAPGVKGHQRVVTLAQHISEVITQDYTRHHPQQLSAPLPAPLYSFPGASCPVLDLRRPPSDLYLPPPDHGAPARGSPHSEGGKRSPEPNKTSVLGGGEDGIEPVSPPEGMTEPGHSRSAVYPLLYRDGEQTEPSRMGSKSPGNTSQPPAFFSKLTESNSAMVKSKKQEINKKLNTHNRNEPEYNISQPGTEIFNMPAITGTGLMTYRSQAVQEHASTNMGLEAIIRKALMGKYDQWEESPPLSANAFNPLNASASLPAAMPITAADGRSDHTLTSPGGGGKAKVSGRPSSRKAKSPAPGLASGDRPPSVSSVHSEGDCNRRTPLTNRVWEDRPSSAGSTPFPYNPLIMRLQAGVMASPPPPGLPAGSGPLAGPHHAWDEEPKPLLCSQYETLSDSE
# Lytic switch protein BZLF1 (Epstein-Barr virus (strain B95-8)), sequence (P03206 whole entry, looked up): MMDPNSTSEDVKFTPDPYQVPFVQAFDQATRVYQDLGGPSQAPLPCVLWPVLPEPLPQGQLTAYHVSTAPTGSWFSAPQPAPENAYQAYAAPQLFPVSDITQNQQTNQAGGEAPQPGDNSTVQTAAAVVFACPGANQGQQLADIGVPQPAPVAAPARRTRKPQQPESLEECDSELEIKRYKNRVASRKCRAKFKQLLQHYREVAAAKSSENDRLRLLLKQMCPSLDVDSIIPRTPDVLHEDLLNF
# Protein-arginine deiminase type-4 (Homo sapiens), sequence (Q9UM07 whole entry, looked up): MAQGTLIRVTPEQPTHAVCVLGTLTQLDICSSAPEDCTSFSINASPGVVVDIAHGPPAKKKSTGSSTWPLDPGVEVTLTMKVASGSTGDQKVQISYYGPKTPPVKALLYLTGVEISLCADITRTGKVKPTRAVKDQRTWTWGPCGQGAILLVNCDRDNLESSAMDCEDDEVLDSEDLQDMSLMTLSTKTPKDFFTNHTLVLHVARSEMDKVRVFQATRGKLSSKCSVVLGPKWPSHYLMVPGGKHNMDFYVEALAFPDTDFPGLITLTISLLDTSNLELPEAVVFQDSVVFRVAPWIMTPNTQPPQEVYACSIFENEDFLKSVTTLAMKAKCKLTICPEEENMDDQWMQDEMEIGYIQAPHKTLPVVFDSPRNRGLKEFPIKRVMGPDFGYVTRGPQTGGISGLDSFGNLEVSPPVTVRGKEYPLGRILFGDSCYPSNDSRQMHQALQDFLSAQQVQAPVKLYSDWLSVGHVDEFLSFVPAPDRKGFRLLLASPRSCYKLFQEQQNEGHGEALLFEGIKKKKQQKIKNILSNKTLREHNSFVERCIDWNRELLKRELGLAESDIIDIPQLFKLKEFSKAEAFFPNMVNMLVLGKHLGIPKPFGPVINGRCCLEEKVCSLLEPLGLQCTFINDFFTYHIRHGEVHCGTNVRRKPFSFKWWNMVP
# Oxytocin receptor (Homo sapiens), sequence (P30559 whole entry, looked up): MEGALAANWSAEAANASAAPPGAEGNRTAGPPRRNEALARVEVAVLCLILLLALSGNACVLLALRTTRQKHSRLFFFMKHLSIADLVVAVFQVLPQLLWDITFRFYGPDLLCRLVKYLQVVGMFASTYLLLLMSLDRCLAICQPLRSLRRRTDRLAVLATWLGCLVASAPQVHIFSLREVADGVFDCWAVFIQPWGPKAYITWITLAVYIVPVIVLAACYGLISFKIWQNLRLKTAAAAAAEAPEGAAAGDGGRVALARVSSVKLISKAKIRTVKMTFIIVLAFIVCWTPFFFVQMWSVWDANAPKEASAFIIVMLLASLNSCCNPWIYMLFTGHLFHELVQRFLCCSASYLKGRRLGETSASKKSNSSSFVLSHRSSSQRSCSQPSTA
# Vasopressin V1a receptor (Homo sapiens), sequence (P37288 whole entry, looked up): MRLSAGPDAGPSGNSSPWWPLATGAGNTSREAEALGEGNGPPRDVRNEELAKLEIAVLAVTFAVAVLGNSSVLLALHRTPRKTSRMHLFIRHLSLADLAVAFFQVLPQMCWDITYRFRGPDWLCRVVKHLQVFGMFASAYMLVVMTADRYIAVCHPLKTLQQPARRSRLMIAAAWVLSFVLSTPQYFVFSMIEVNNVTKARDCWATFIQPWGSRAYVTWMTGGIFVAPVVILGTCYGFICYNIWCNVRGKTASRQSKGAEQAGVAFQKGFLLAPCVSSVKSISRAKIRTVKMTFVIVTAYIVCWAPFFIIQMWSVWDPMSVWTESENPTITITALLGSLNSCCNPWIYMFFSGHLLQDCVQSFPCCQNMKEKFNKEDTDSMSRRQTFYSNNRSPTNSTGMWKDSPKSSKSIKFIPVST
# Glutathione S-transferase omega-1 (Homo sapiens), sequence (P78417 whole entry, looked up): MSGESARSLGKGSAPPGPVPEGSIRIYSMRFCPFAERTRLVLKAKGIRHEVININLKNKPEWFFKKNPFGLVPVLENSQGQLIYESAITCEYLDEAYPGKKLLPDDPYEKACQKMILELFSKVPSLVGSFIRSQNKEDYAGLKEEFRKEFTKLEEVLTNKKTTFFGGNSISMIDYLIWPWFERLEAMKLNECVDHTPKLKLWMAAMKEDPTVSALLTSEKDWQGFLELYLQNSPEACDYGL
structure (smiles),measurement,setting,value
O=[N+]([O-])c1ccc(C=Nc2ccc(Cl)cc2Cl)s1,inhibition,[1],11.6%
CCOC(=O)c1c(NC(=O)c2ccc(S(=O)(=O)N(C)CC3CCCO3)cc2)sc2c1CC(C)(C)NC2(C)C (centres undefined),inhibition,[1],4.04%
CC1C(=O)Nc2ccccc2N1C(=O)c1ccc(F)cc1F (centres undefined),inhibition,[1],5.92%
c1coc(-c2nc3nc4ccccc4n3nc2-c2ccco2)c1,inhibition,[1],16.5%
O=c1c(/C=N/O)coc2ccc(Cl)cc12,inhibition,[1],4.5%
O=C(Nc1cc(N2CCOCC2)ncn1)NC1(C(F)(F)F)Oc2ccc(Cl)cc2O1 (centres undefined),inhibition,[1],8.59%
Oc1c(C=Nc2cccc3nsnc23)ccc2ccccc12,inhibition,[1],69.9% (active)
same,inhibition,[2],-54.5%
O=S(=O)(O)Oc1c[nH]c2ccccc12,inhibition,[1],51.2% (active)
O=c1cc(CCl)nc2scc(-c3ccccc3)n12,inhibition,[1],96.3% (active)
CCC1(CC)Cc2ccccc2-c2nc(CCl)[nH]c(=O)c21,inhibition,[1],94% (active)
CC/C(=N/Nc1ccccc1)c1cnnc(SC)n1,inhibition,[1],9.56%
NNC(=O)c1oc2nc(-c3ccccc3)cc(-c3ccco3)c2c1N,inhibition,[1],3.35%
same,inhibition,[3],18.2%
CCOc1c(Br)cc(/C=C2\C(=O)N(CCC#N)N=C2C)cc1OC,inhibition,[1],3.85%
same,inhibition,[2],-1.18%
Cc1cccc(N2CCN(c3ccc(NC(=O)/C=C\C(=O)O)cc3)CC2)c1,inhibition,[1],7.27%
same,inhibition,[4],6.16%
same,inhibition,[5],0.64%
COC(=O)CCCC1=CC2=CC(=O)C(C)(OC(=O)c3cccs3)C(=O)C2=CN1CC1CC1 (centres undefined),inhibition,[1],30.3%
same,inhibition,[2],1.6%
CC(C)c1ccc(C2C(C(=O)c3ccco3)=C(O)C(=O)N2CC2CCCO2)cc1 (centres undefined),activation (reported as inhibition),[6],-0.08%
same,inhibition,[7],1.84%
CN(Cc1ccccc1)Cc1ccccc1F,activation (reported as inhibition),[6],-2.78%
same,inhibition,[7],-3.03%
CC1=CC2=NC(=O)/C(=C/c3coc4ccccc4c3=O)C(=N)N2O1,activation,[8],40% (active)
same,activation,[9],36.5% (active)
CSc1nnc(SCc2nc3sc(C(=O)O)c(C)c3c(=O)[nH]2)s1,inhibition,[10],55.8% (active)
same,inhibition,[11],5.58%
same,inhibition,[3],43.4% (active)
CCOC(=O)c1ccc(NC(=S)N2CCN(c3ccccn3)CC2)cc1,activation (reported as inhibition),[6],-3.59%
same,inhibition,[7],-8.54%
Cn1c(SCC(=O)N/N=C/c2ccc(O)c(O)c2)nc2ccccc21,inhibition,[1],3.76%
same,inhibition,[4],72.4% (active)
same,inhibition,[5],14.6%
c1ccc(C2CNCc3c2ccc2ccccc32)cc1 (centres undefined),activation,[8],15.8%
same,activation,[9],6.47%
CC(CO)(CO)NC(=O)c1ccc(=O)[nH]n1,activation,[8],-0.33%
same,activation,[9],0.63%
C/C(=N\NS(=O)(=O)c1ccc(Cl)cc1)c1ccc(NC(=O)c2ccco2)cc1,activation,[8],17.6%
same,activation,[9],11.1%
N#Cc1c(N)nc2c3c(sc(=N)c2c1N)NC(=O)CC3c1ccccc1Cl (centres undefined),activation (reported as inhibition),[6],-9.26%
same,inhibition,[7],-7.41%
CCN1CCN(CCNC(=O)c2ccc(/C=C3/Sc4ccccc4N(Cc4cccc(C)c4)C3=O)cc2)CC1,inhibition,[10],49.5% (active)
same,inhibition,[11],1.16%
CCOc1cc(/C=C(\C#N)c2nc(-c3cccs3)c(NC(C)=O)s2)ccc1O,activation,[8],31.9% (active)
same,activation,[9],25.4% (active)
COc1cc(C(CCN2CCN(c3ccccc3)CC2)c2c(OC)cc(OC)c3ccc(=O)oc23)cc(OC)c1OC (centres undefined),activation,[8],-0.33%
same,activation,[9],0.28%
NC(=O)C1=C[C@H](c2csc3ccccc23)C[C@H](OCc2ccc(CO)cc2)O1,activation,[8],17.8%
same,activation,[9],10.2%
CC1(C)CC[C@@]2(C(=O)O)C(C1)C1=CCC3[C@@]4(C)CC[C@H](O)C(C)(C)C4CC[C@@]3(C)[C@]1(C)C[C@H]2O (some centres undefined),activation,[8],67.3% (active)
same,activation,[9],1.34%
COc1ccc(N2CCN(C(=O)CN3C(=O)COc4ccccc43)CC2)cc1,inhibition,[10],-8.37%
same,inhibition,[11],-9.94%
CCCc1ccc(OCC(=O)NNC(=S)NC(=O)c2ccco2)cc1,activation,[8],13.2%
same,activation,[9],20.2%
C#CCOCCOCCOCCNc1nc(N2CCN(C(=O)CCCCCCCCCCNC(=O)[C@H]([C@@H](C)CC)n3cc(CCCCN=C(N)N)nn3)CC2)nc(N2CCN(C(=O)CCCCCCCCCCNC(=O)[C@H](CO)n3cc(CCCSC)nn3)CC2)n1,inhibition,[10],57.5% (active)
same,inhibition,[11],1.4%
